Data from PubChem BioAssay (NCI).
The panel holds about 79,000 compounds, 15% with a hit somewhere; the sample as a whole holds those more often. The source made the active and inactive calls. No stated cut-off is given here; in the data, active means growth inhibition above about 70%; inactive means the rest. Where a SMILES comes first, the peptide text is derived from it. The star is where a group is joined. Boc = CC(C)(C)OC(=O)*; Bn = c1ccc(C*)cc1

Key:
[1] = NCI Yeast Anticancer Drug Screen. Data for the rad50 strain (AID 155);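 further: 0% = growth of vehicle-only cultures of the same strain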; details: S. cerevisiae rad50 strain growth inhibition; at 50.0 µM; hits give high values
How it was run: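 Cells are treated with compound, grown, and their growth is then scored against vehicle-only cultures of the same repair-deficient yeast strain.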

[2] = NCI Yeast Anticancer Drug Screen. Data for the mec2-1 strain (AID 157); details: S. cerevisiae mec2-1 strain, at 50.0 µM, hits give high values
How it was run: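 mec2-1 yeast strain, carrying an alteration in DNA damage repair or cell cycle control, was exposed to compounds; growth inhibition was measured relative to vehicle-treated controls.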

[3] = NCI Yeast Anticancer Drug Screen. Data for the sgs1 mgt1 strain (AID 161);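 further: 0% = growth of cultures given vehicle only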; details: S. cerevisiae sgs1 mgt1 strain, at 50.0 µM, hits give high values
How it was run: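 Percent growth inhibition was derived by comparing compound-exposed mutant yeast with vehicle-exposed cultures. The strain carries alterations in DNA damage repair.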

[4] = NCI Yeast Anticancer Drug Screen. Data for the cln2 rad14 strain (AID 165);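 further: 0% = growth equal to vehicle treated cultures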; details: S. cerevisiae cln2 rad14 strain, at 50.0 µM, hits give high values
How it was run: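 Yeast carrying cln2 and rad14 alterations (cell cycle control and DNA damage repair) were exposed to compounds. Growth inhibition was measured against vehicle-treated controls.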

[5] = NCI Yeast Anticancer Drug Screen. Data for the bub3 strain (AID 167); details: S. cerevisiae bub3 mutant strain, at 50.0 µM, hits give high values
How it was run: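 Part of a panel of yeast mutants defective in DNA damage repair or cell cycle regulation. Each strain is grown with compound, and inhibition is calculated relative to solvent-treated cultures.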

[6] = NCI Yeast Anticancer Drug Screen. Data for the mlh1 rad18 strain (AID 175); details: S. cerevisiae mlh1 rad18 strain growth inhibition; at 50.0 µM; hits give high values
How it was run: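 Growth inhibition of the yeast strain was measured after compound exposure and expressed relative to vehicle-treated controls. The strain carries defined defects in DNA damage repair.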

Measured: growth inhibition

COC(=O)C(CC(C)C)NC(=O)CNC(=O)C(Cc1ccc(OCc2ccccc2)cc1)NC(=O)C(COCc1ccccc1)NC(=O)OC(C)(C)C (stereo not given) (Boc-S(Bn)Y(Bn)GL-OMe; configuration not given here)
inactive: [1] -26.8% | [2] -22.6% | [3] -23.8% | [4] 11.8% | [5] 2.65% | [6] -10.5%

COc1cc(C(=O)C(C=O)c2ccccc2)c([N+](=O)[O-])cc1OC (stereo not given)
inactive: [1] 14.8% | [2] 21.4% | [3] 21.5% | [4] 25.8% | [5] 43% | [6] 23.1%

O=C(CCl)OCCN(CCOC(=O)CCl)Cc1coc2ccccc2c1=O
inactive: [1] -4.35% | [2] -16.2% | [3] -4.85% | [4] -23.4% | [5] -1.1% | [6] -5.65%

O=C(Nc1ccc2c(c1)Cc1ccccc1-2)C(Cl)Cl
inactive: [1] 20.4% | [2] 1.95% | [3] 10.6% | [4] -7.85% | [5] 42.5% | [6] 14%

COc1ccc(/C=C/C(=O)C(C)(C)C)cc1OC
inactive: [1] 25.4% | [2] 3.9% | [3] 3.6% | [4] 31.5% | [5] 27.9% | [6] 23.2%

O=[N+]([O-])c1ccc(Cl)c(OCCCBr)c1
active: [6] 70.3%
inactive: [1] 10.3% | [2] 39.5% | [3] 48.6% | [4] 14.9% | [5] 57.2%

CCOc1ccc(NC(=O)C2=C(C)NC(C)=C(C(=O)Nc3ccc(OCC)cc3)C2c2ccccc2)cc1
inactive: [1] -22.9% | [2] -7.4% | [3] -20.9% | [4] -17.1% | [5] -16.2% | [6] -18.2%

N#CSCc1ccc(CSC#N)c(Br)c1
inactive: [1] 20.2% | [2] 14.9% | [3] 7.85% | [4] 18.6% | [5] 10.4% | [6] 43.4%

COc1cc(/C=C2\C=Cc3ccccc32)ccc1N(C)C
inactive: [1] 5.45% | [2] -13.2% | [3] -6.85% | [4] -54.4% | [5] 3.8% | [6] -15.5%

COc1ccc2nc(NC(=O)C(=O)C(C#N)c3ccc(Cl)c(Cl)c3)sc2c1 (stereo not given)
inactive: [1] 36.2% | [2] 5.4% | [3] 19.1% | [4] 33.9% | [5] -2.2% | [6] 36.4%

C/C(CC(O)(C(F)(F)Cl)C(F)(F)Cl)=N\Nc1ccccc1
inactive: [1] 28% | [2] 15.1% | [3] 6.55% | [4] 28.1% | [5] -0.9% | [6] 17.5%

C/C(=N\NC(N)=O)C1CCCc2ccccc21 (stereo not given)
inactive: [1] 2.45% | [2] -15.3% | [3] -9.8% | [4] -6.55% | [5] -10.3% | [6] 10.2%

CCN(CC)CCN1C(=O)c2cccc3cc(N)cc(c23)C1=O
inactive: [1] -1.9% | [2] -27.3% | [3] -7.4% | [4] -3.75% | [5] -9.6% | [6] 2.2%

NNC(=O)/C(NC(=O)c1ccccc1)=C(\N)c1cccc([N+](=O)[O-])c1
inactive: [1] -34.4% | [2] -30.4% | [3] 11.7% | [4] 3.25% | [5] -13.1% | [6] 0.9%

C=CCCCCCCCCC(=O)NC(C)C(C)(C)C (stereo not given)
inactive: [1] 29.9% | [2] 19.8% | [3] 14.7% | [4] 39% | [5] 27.3% | [6] 25.5%

Oc1c2cccc1Cc1cccc3c1OCCOCCOCCOCCOc1c(cccc1Cc1cccc(c1O)C3)C2
inactive: [1] 9.1% | [2] 12.8% | [3] 9.45% | [4] 13.8% | [5] 12.4% | [6] -6.05%

O=S(=O)(O)c1cc(S(=O)(=O)O)c2c(N=Nc3cccc4ccccc34)c(O)ccc2c1
inactive: [1] 0.8% | [2] -9.25% | [3] -35.5% | [4] -18.1% | [5] -35.9% | [6] 1.55%

N#Cc1c2c(c(-c3cccs3)n(C3OC(CO)C(O)C(O)C3O)c1=S)CCc1ccccc1-2 (stereo not given)
inactive: [1] 10.7% | [2] -9.55% | [3] -3.35% | [4] -20.4% | [5] 0.8% | [6] 1.6%

Cc1cccc(NC(=O)CSc2nnc(-c3ccc(N=Cc4ccc(Cl)cc4)cc3)o2)c1
inactive: [1] 6.3% | [2] -24.1% | [3] 9.25% | [4] -42.5% | [5] 6.8% | [6] 14.7%

COc1ccc(C2=C(OC(C)=O)c3cccn3-c3ccccc3S2)cc1
inactive: [1] -34.5% | [2] -49.9% | [3] -28.8% | [4] -45.9% | [5] -45.8% | [6] 2.15%

CC(=O)c1ccccc1Cc1cccc2c(Cl)cccc12
inactive: [1] 4.55% | [2] 6.05% | [3] 10.1% | [4] -0.95% | [5] 1.85% | [6] 18.6%

CC(=O)Nc1ncc2ccccc2c1-c1ccc(NC(=O)CCCl)cc1
inactive: [1] -0.65% | [2] 19.4% | [3] 19.8% | [4] -1.3% | [5] 3.6% | [6] 12.8%

CSc1nc(NC2OCC(OC(C)=O)C(OC(C)=O)C2OC(C)=O)c(N=C(C)C(C)=O)c(=O)[nH]1 (stereo not given)
inactive: [1] -3.9% | [2] 17.7% | [3] 15.2% | [4] 4.95% | [5] 3.05% | [6] 12.8%

C=CCNCC(O)C(F)(F)C(F)(F)C(F)(F)C(F)(F)C(F)(F)C(F)(F)F (stereo not given)
inactive: [1] 22.5% | [2] 28.9% | [3] 32.1% | [4] -6.9% | [5] 7.55% | [6] 27.6%

CCOc1ccc(NC=O)cc1
inactive: [1] 0.75% | [2] 8.45% | [3] 5.2% | [4] -3.55% | [5] 18.5% | [6] -11.3%

Cc1ccc(-c2n[nH]c(CC#N)n2)cc1
inactive: [1] 5.55% | [2] 1.6% | [3] -4.6% | [4] -12.7% | [5] -1.55% | [6] 18.7%

COc1cccc([B-]23OCC[N+]2(CNC(=O)c2ccccc2O)CCO3)c1 (stereo not given)
inactive: [1] 29.6% | [2] 2.95% | [3] 12.9% | [4] 6.75% | [5] -3.25% | [6] 19.4%

CC1CCC(C(C)(C)NO)C(=O)C1 (stereo not given)
inactive: [1] -2.8% | [2] 0% | [3] -4.8% | [4] -8.1% | [5] -2.1% | [6] 0.7%

O=C1C2=C(Nc3cc([N+](=O)[O-])ccc3N2)OC1c1ccc(Cl)cc1Cl (stereo not given)
inactive: [1] -2.35% | [2] 23.4% | [3] 5.2% | [4] 10.7% | [5] -7% | [6] 13.2%

CC(C)OCCCN(Cn1c(=S)sc2ccccc21)Cn1c(=S)sc2ccccc21
active: [3] 85.9%
inactive: [1] 66.8% | [2] 54.6% | [4] 42.8% | [5] 39.2% | [6] 55.6%

O=C(CSc1nnc(Cc2ccccc2)o1)Nc1cccc([N+](=O)[O-])c1
inactive: [1] 20.6% | [2] 5.1% | [3] 12.1% | [4] -10.3% | [5] -8.4% | [6] -17%

COC(=O)C(C(=O)C(=O)Nc1ccc(C)cc1)c1nc2ccc([N+](=O)[O-])cc2[nH]c1=O (stereo not given)
inactive: [1] 16.9% | [2] 15.2% | [3] 0.8% | [4] -3.95% | [5] 22.2% | [6] 4.6%

O=C1C=C(NCCc2ccccc2)c2ccccc2C1=O
inactive: [1] 38.5% | [2] -8.6% | [3] 16.6% | [4] 9.15% | [5] 40.4% | [6] -5.1%

CC(C)OP(=O)(O)CCl
inactive: [1] -16.9% | [2] -12.6% | [3] -24.4% | [4] -11.4% | [5] -13.6% | [6] -26.3%

O=S(=O)(Oc1ccc(Cl)cc1)c1cccc(S(=O)(=O)Oc2ccc(Cl)cc2)c1
inactive: [1] 12.8% | [2] 1.6% | [3] -2.65% | [4] -5.55% | [5] 5.5% | [6] 1.8%

O=C(NCc1ccccc1)Nc1cccc2c(NC(=O)NCc3ccccc3)cccc12
inactive: [1] -32.3% | [2] -31.2% | [3] -26.9% | [4] -8.15% | [5] -27.5% | [6] -7.95%

Nc1nc(N)c(N=Nc2ccc(S(=O)(=O)O)cc2)c(N)n1
inactive: [1] -5.35% | [2] -5.3% | [3] 4.25% | [4] -21.1% | [5] 2% | [6] 10.5%

CCNC(C(=O)O)C1CCCCC1 (stereo not given)
inactive: [1] -6.45% | [2] -2.95% | [3] -1.65% | [4] 8.5% | [5] -0.8% | [6] -1.25%

Cc1ccc(S(=O)(=O)OCC(C)(C)CC#N)cc1
inactive: [1] 10.9% | [2] 30.6% | [3] 35.9% | [4] 16.9% | [5] 46.4% | [6] 23.9%

COc1cc(C(=O)Oc2c(C(C)=O)sc3c2c(=O)n(-c2ccccc2)c(=S)n3-c2ccccc2)cc(OC)c1OC
inactive: [1] 19.7% | [2] -5.8% | [3] 8.45% | [4] -13.7% | [5] 17.9% | [6] 22.5%
